Experimental data: PubChem BioAssay (NCI)
About 83,000 compounds went through this panel and 20% of them were active in at least one assay; those are over-represented in the sample as a whole.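 For each line, cells grew in 96-well plates with the test compound present at a single concentration for 48 hours.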 Calls of active or inactive are those of the source. Rule for the calls: active = growth percent below 10; inactive = the rest.

Key:
Assay in all cases: NCI-60 one-dose screen, 48 h (100 = growth as untreated, 0 = no growth, -100 = all killed)
[1] = test system: SR leukemia; details: 10 µM unless noted
[2] = test system: RPMI-8226 leukemia; details: 10 µM unless noted
[3] = test system: OVCAR-8 ovarian; details: 10 µM unless noted
[4] = test system: OVCAR-5 ovarian; details: 10 µM unless noted
[5] = test system: OVCAR-4 ovarian; details: 10 µM unless noted
[6] = test system: SK-OV-3 ovarian; details: 10 µM unless noted
[7] = test system: IGROV1 ovarian; details: 10 µM unless noted
[8] = test system: OVCAR-3 ovarian; details: 10 µM unless noted
[9] = test system: NCI/ADR-RES ovarian; details: 10 µM unless noted
[10] = test system: T-47D breast; details: 10 µM unless noted
[11] = test system: BT-549 breast; details: 10 µM unless noted
[12] = test system: MDA-MB-435 melanoma; details: 10 µM unless noted
[13] = test system: SW-620 colon; details: 10 µM unless noted
[14] = test system: MCF7 breast; details: 10 µM unless noted
[15] = test system: HCT-116 colon; details: 10 µM unless noted
[16] = test system: HCC-2998 colon; details: 10 µM
[17] = test system: KM12 colon; details: 10 µM unless noted

Measured: growth

CC(C)(C)OC(=O)N1CCC(O)[C@@H](O[Si](c2ccccc2)(c2ccccc2)C(C)(C)C)[C@H]1/C=C/c1ccccc1 (stereo partly specified)
inactive: [1] 32.6% | [2] 25.2% | [3] 59.5% | [4] 71.5% | [5] 21.3% | [6] 56.3% | [7] 60.6% | [8] 43.6% | [9] 69.3% | [10] 21.4% | [11] 63% | [12] 57.4% | [13] 50.9% | [14] 36.6% | [15] 24.9% | [16] 44.8% | [17] 47%

Cc1[nH]c(/C=C2\C(=O)Nc3ccc(F)cc32)c(C)c1C(=O)NC[C@H](O)CN1CCOCC1
active: [1] -2.38% | [6] 3.3% | [17] 5.33%
inactive: [2] 49.4% | [3] 42.6% | [4] 15.1% | [5] 50.6% | [7] 19.6% | [8] 70.3% | [9] 64.7% | [10] 59.5% | [11] 37.8% | [12] 18.6% | [13] 11.8% | [14] 38.4% | [15] 10.7% | [16] 41%

Cc1c(NC(=O)OC[C@@H]2COCCN2)cn2ncnc(Nc3ccc4c(cnn4Cc4cccc(F)c4)c3)c12
inactive: [5] 24% | [8] 12.8% | [9] 19.8%
active: [1] -4.38% | [2] 5.44% | [3] -4.01% | [4] 7.38% | [6] -9.89% | [7] -4.73% | [10] -16.7% | [11] 0.365% | [12] 2.07% | [13] 1.74% | [14] 1.5% | [15] 0.842% | [16] 3.83% | [17] 8.03%

CNC(=O)c1ccccc1Nc1nc(Nc2ccc3c(c2OC)CCC[C@H](N2CCN(CCO)CC2)C3)ncc1Cl
inactive: [3] 12.5% | [4] 11.1% | [8] 30.7% | [9] 14% | [11] 29.7%
active: [1] -5.84% | [2] -13% | [5] 4.95% | [6] -6.83% | [7] -36.9% | [10] -23.1% | [12] -27.6% | [13] -19.9% | [14] 6.63% | [15] -62.6%

O=C(NOCCO)c1cc(CN2OCCCC2=O)c(F)c(F)c1Nc1ccc(I)cc1F
active: [16] -18.6%
inactive: [1] 65.6% | [2] 78.8% | [3] 52.1% | [4] 20.2% | [5] 64.5% | [6] 52.3% | [7] 21.2% | [8] 103% | [9] 58.1% | [10] 67.6% | [11] 80.5% | [12] 36.9% | [13] 24.1% | [14] 88.7% | [15] 13.9% | [17] 26.6%

C=CC(=O)Nc1cccc(Nc2nc(Nc3ccc(N4CCN(C(C)=O)CC4)cc3OC)ncc2C(F)(F)F)c1
active: [1] 1.68% | [6] -18% | [7] -29.9% | [10] -5.01% | [13] 2.57% | [14] 4.41%
inactive: [2] 16.8% | [3] 18.9% | [4] 13.4% | [5] 10.5% | [8] 19.5% | [9] 21.3% | [11] 19.7% | [12] 23.1% | [15] 12% | [16] 34.7%

CN1CCC(COc2cnc(-c3cccc(Cn4nc(-c5cccc(C#N)c5)ccc4=O)c3)nc2)CC1
active: [1] -9.84% | [10] -49.1%
inactive: [2] 50.8% | [3] 59.9% | [4] 78.9% | [5] 75.4% | [6] 70.3% | [7] 73.3% | [8] 81.7% | [9] 82.2% | [11] 63.4% | [12] 53.8% | [13] 45.6% | [14] 60.3% | [15] 22.5% | [16] 80.7%

COCc1c(-c2ccc(NC(=O)Nc3cc(C(F)(F)F)ccc3F)c(F)c2)c2c(N)ncnn2c1CN1CCOCC1
active: [1] -9.37% | [2] -33.1% | [3] -28.6% | [4] -18.3% | [5] -6.98% | [6] -34.8% | [7] -21.6% | [8] 6.05% | [9] -21.4% | [10] -27% | [11] -39.5% | [12] -68.8% | [13] -0.244% | [14] -22.9% | [15] -1.82% | [16] -52.1% | [17] -37.2%

C/C(=C(/c1ccc(Cl)cc1)c1ccc(OCCN2CCCCC2)cc1)c1ccccc1
inactive: [1] 11.2% | [2] 69.6% | [3] 78.8% | [4] 81.6% | [5] 77.1% | [6] 86% | [7] 68.5% | [8] 98.6% | [9] 89.8% | [10] 46.7% | [11] 81.3% | [12] 90.9% | [13] 60.1% | [14] 43.6% | [15] 54.2% | [16] 98% | [17] 29.9%

CC1(COc2ccc3c(c2)ncn3-c2ccc3cccc(N4CCC(N)CC4)c3n2)COC1
inactive: [4] 10.3% | [5] 29.2% | [6] 54.2% | [7] 22.7% | [8] 37.2% | [9] 51.5% | [10] 81.7% | [11] 43.1% | [12] 65.5% | [16] 31.2%
active: [1] -6.81% | [2] 0.988% | [3] 3.53% | [13] 1.95% | [14] -10.1% | [15] -45.6% | [17] 6.35%

CN1CCN(CCCOc2cccc3nc(Nc4ccc(Cl)c(C(F)(F)F)c4)ccc23)CC1
inactive: [2] 10.6% | [3] 13.9% | [4] 17.9% | [5] 42.1% | [6] 52.5% | [7] 55.4% | [10] 16.4% | [11] 59.1%
active: [1] -33.3% | [8] -4.07% | [9] -0.603% | [12] -21.4% | [13] -54.8% | [14] -67.3% | [15] -82.7% | [16] -90.8% | [17] -78%

CN(c1ncccc1CNc1nc(Nc2ccc3c(c2)CC(=O)N3)ncc1C(F)(F)F)S(C)(=O)=O
active: [1] -6.03% | [2] -7.65% | [3] 4.96% | [4] 7.36% | [5] -7.63% | [6] 5.63% | [7] 7.61% | [10] -2.8% | [11] -10.5% | [12] -9.58% | [13] 0.466% | [14] 2.39% | [15] 1.07% | [16] -13.5%
inactive: [8] 15.1% | [9] 56.2%

CCOc1cc2ncc(C#N)c(Nc3ccc(F)c(Cl)c3)c2cc1NC(=O)/C=C/CN(C)C
active: [1] -14% | [2] -34.6% | [3] -7.83% | [4] -3.14% | [5] -61.9% | [6] -5.87% | [7] -32.1% | [8] -82.7% | [9] 6.54% | [10] -41.1% | [11] -35.8% | [12] -87.2% | [13] -53.8% | [14] -41.7% | [15] -79.7% | [16] -49.2%

CCc1nc(C(N)=O)c(Nc2ccc(N3CCC(N4CCN(C)CC4)CC3)c(OC)c2)nc1NC1CCOCC1
active: [1] 1.01% | [6] 4.92% | [7] 4.12% | [13] 3.96% | [15] 5.33%
inactive: [2] 28.3% | [3] 39.6% | [4] 26.5% | [5] 81.2% | [8] 53.4% | [9] 32% | [10] 65.1% | [11] 19.9% | [12] 52.3% | [14] 25.6% | [16] 61.4% | [17] 13.8%

CCN1CCN(Cc2ccc(-c3cc4c(N[C@H](C)c5ccccc5)ncnc4[nH]3)cc2)CC1
active: [4] 8.61% | [6] -7.56% | [7] -1.26%
inactive: [1] 21.2% | [2] 55.9% | [3] 35.6% | [5] 76.2% | [8] 56.8% | [9] 46.7% | [10] 29% | [11] 79.2% | [12] 37% | [13] 13.1% | [14] 48.6% | [15] 19.7% | [16] 14.3% | [17] 31.2%

CN1CCN(c2nc(C3=C(c4c[nH]c5ccccc45)C(=O)NC3=O)c3ccccc3n2)CC1
inactive: [1] 68.7% | [2] 97.8% | [3] 66.9% | [4] 25.1% | [5] 71.9% | [6] 87.1% | [7] 75.4% | [8] 110% | [9] 85.1% | [10] 102% | [11] 91% | [12] 41.8% | [13] 48.4% | [14] 95.1% | [15] 32.4% | [16] 19.2% | [17] 36.1%
